# An excerpt weighted towards active compounds, which were near 4.3% of everything screened.
# esBAF inh: SWI/SNF esBAF complex inhibition. 350,000 tested, 2% active. mouse ES cells, Bmi1-luciferase knock-in reporter, 24 h; 100% = twice the neutral-well signal. reporter increase, % at 12.5 µM; in the data active means activation above about 40%; inconclusive means no clear call, values can overlap the other calls;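 further: 0% = median of the plate's neutral control wells and 100% = double that signal; a rise in the Bmi1 reporter signal indicates esBAF inhibition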
# MITF TRPM1 HTS: activators of MITF-driven TRPM1 promoter activity in SK-MEL-5 cells; SK-MEL-5 TRPM1-promoter luciferase, 24 h; % of positive control, neutral wells = 0; activation, % at 12.5 µM; 300,000 tested, 0.75% active; AID 588334;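 active means mean activation of at least 80% with every replicate also reaching 80%; inconclusive means mean reaches 80% but some replicate falls short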;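 further: 0% = neutral control wells and 100% = parthenolide positive control wells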
# HSF1 inhib: HSF1 inhibition; NIH3T3-HGL HSE-luciferase, MG132-induced, luminescence 8 h; active compounds read low; activity change, negative = inhibition, % at 7.5 µM (by protocol); 300,000 tested, 0.77% active; AID 2098;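 active means more than half of replicate wells show activity change below -50%, luminescence cut by over half; inconclusive means some wells, but at most half, below -50%; inactive means no replicate well below -50%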;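 further: luciferase reports HSF-1 transcriptional activity via heat shock element; 0% = median of DMSO wells and -100% = zero luminescence signal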
# Wnt act: activators of Wnt/beta-catenin signaling | 300,000 tested, 1.2% active | activation, % at 9.35 µM | AID 743398 | Wnt/beta-catenin reporter cell assay, activator, plate reader; in the data active means activation above about 30%, passing the limit was not always enough; inconclusive means no clear call, values can overlap the other calls;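 further: 0% = neutral control wells and 100% = positive control wells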
# SMARCA2 activ: SMARCA2 function activation, primary screen. activation, % at 9.1 µM. 370,000 tested, 1% active. MG213 cells, MMTV-luciferase reporter, dexamethasone, overnight; in the data active means activation above about 7.8%;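 further: 0% = vehicle wells and 100% = reference activator wells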
# HSF-1 act: increases HSF-1 driven luciferase reporter signal | NIH3T3-HGL HSF-1 luciferase reporter, MG132, 8 h; 100% = twice DMSO control signal | activation, % at 9 µM | 300,000 tested, 1.7% active;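 active means mean replicate activation of at least 50% with a set share of replicates each reaching 50%; inconclusive means only one of those two conditions met; inactive means mean below 50% and too few replicates reaching it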;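 further: 0% = median of the neutral control wells and 100% = twice that signal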
# Starred values were filed as active, the others as inactive; ? = inconclusive; / = no result shown.
SMILES,esBAF inh,MITF TRPM1 HTS,HSF1 inhib,Wnt act,SMARCA2 activ,HSF-1 act
Cc1cc(C(=O)COC(=O)Cc2c(F)cccc2Cl)c(C)n1C,78*,/,/,11,5,/
Cc1ccc(C)c(S(=O)(=O)c2c(N)n(/N=C/c3ccco3)c3nc4ccccc4nc23)c1,5,-29,25,-8,-1,52*
COCC(=O)Nc1ccc2c(c1)OC[C@@H](C)N(C(=O)Nc1ccccc1F)C[C@@H](C)[C@H](OC)CN(C)C2=O,3,/,/,/,/,/
COCC(=O)Nc1ccc2c(c1)C(=O)N(C)C[C@H](OC)[C@@H](C)CN(CC1CC1)[C@H](C)CO2,1,/,/,/,/,/
CC(=O)Nc1ccc(C(=O)OCCCOC(=O)c2ccc(NC(C)=O)cc2)cc1,2,9,3,21,-2,4
COc1ccc(-c2ccn(-c3cccc(F)n3)n2)cc1,54*,26,/,8,5,/
COC(=O)c1cccc(NC(=O)Nc2ccc(Cl)c(Cl)c2)c1,71*,3,-4,-2,-5,-1
N#C/C(=C/c1ccc(N2CCCCC2)o1)C(=O)Nc1ccc(Cl)cc1,60*,78,21,/,5,28
Cc1ccc(N2C(=O)[C@@H]3C(C(=O)C(c4ccccc4)c4ccccc4)=NN[C@@H]3C2=O)cc1,/,-1,17,/,-3,53*
Cc1cccc2cc(COC(=O)COc3ccccc3)c(=O)[nH]c12,0,-11,-5,/,0,7
CCc1ccccc1NC(=O)c1cnc2scc(C)n2c1=O,56*,/,-6,1,-5,18
CCCNC(=O)N1[C@H](CO)[C@H]2c3ccccc3N(C(=O)Nc3cccc(F)c3)C[C@H]21,-2,/,/,/,/,/
COc1ccc(-c2cc3ncc(-c4ccccc4)c(N)n3n2)cc1,/,147*,-6,6,2,1
CN(C)C(=O)C[C@@H]1CC[C@@H]2[C@@H](COc3ccc(NS(=O)(=O)c4cccc(F)c4)cc3C(=O)N2C)O1,-2,/,/,/,/,/
COc1cc(NC(=O)c2cc3sccc3n2C)cc(OC)c1,42*,77,39,?,4,?
COc1ccc(S(=O)(=O)N(C)C[C@@H]2Oc3c(NC(=O)C4CCOCC4)cccc3C(=O)N([C@H](C)CO)C[C@H]2C)cc1,0,/,/,/,/,/
CCOC(=O)c1ccc(-n2ncc(C(=O)OCC)c2N)cc1,21,0,3,0,2,-6
Cc1cc(C(=O)CSc2nc(N)cc(=O)[nH]2)c(C)n1CC1CCCO1 (stereo unspecified),7,7,/,-5,-5,/
CN1CCC(OC(=O)COc2ccccc2)CC1,0,-5,-4,1,0,7
CCCNC(=O)C[C@@H]1C[C@@H]2c3cc(NC(=O)C4CCOCC4)ccc3O[C@@H]2[C@H](CO)O1,-3,/,/,/,/,/
O=C(Cc1ccccc1F)Nc1ccc(S(=O)(=O)N2CCCCC2)cc1,-1,-5,-65*,-3,-2,-73
CCCC(=O)Nc1ccc2c(c1)Cc1ccccc1-2,58*,63,46,4,2,?
O=C1N/C(=C/c2ccc(N3CCOCC3)o2)C(=O)N1c1cccc(Cl)c1,/,4,95,-2,5,125*
COc1ccc(OC)c(N(CC(=O)N2CCC(C)CC2)S(=O)(=O)c2ccccc2)c1,-3,4,19,-3,-2,60*
O=C(Nc1ccc(F)c(F)c1)c1cccnc1,4,23,-5,/,3,-6
COc1ccc(-n2ncc3c(N4CCCCC4)ncnc32)cc1,-83,-85,-81*,/,/,-84
O=C(Nc1cc(F)ccc1F)N[C@@H]1CC[C@H](CCNC(=O)c2cnccn2)O[C@@H]1CO,5,/,/,/,/,/
O=C(C[C@H]1CC[C@@H]2[C@H](COC[C@@H](O)CN2S(=O)(=O)c2ccccc2)O1)N1CCOCC1,3,/,/,/,/,/
COc1ccc(/C=C/C(=O)c2ccc(OC)cc2OC)c(OC)c1,23,3,18,-1,0,34
COc1ccc(NC(=O)c2c(NC(=O)CCC(=O)O)sc(-c3ccccc3)c2C)cc1,/,2,9,34*,-1,23
